Records with an inconclusive call do not appear. Activity calls are given as the source filed them. Unless noted, the call rests on the fitted dose curve; in most records, active means well fitted curve in the direction sought with a large enough effect; inconclusive means small, poorly fitted or top-dose-only effect, or another doubt; inactive means no such curve, though single readings can be large; an effect the other way counts as inactive or inconclusive.
Tests used:
[1] = molecular target: Ferritin light chain (Equus caballus) (UniProt P02791); assay: qHTS Validation Assay for Identification of Novel General Anesthetics (AID 2323); further: series mostly up to about 77 µM
Procedure, shortened: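 Apoferritin from horse spleen (10 uM) was mixed with 1-aminoanthracene at 50% saturation in PBS, then compounds were added. After 10 min at room temperature, fluorescence was read (ex 380 nm, em 535 nm) and normalized to free-probe and complex controls.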

[2] = molecular target: ATP-dependent DNA helicase Q1 (Homo sapiens) (UniProt P46063); assay: qHTS Validation Assay for Inhibitors of RecQ-Like Dna Helicase 1 (RECQ1) (AID 2353); further: potency means the concentration at half of the fitted maximal effect
Procedure, shortened: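 50 nM RECQ1T1 preincubated 15 min with compound in Tris pH 8.0 buffer with MgCl2, DTT, Tween-20 and 2.5 ug/ml poly(dI-dC); started with 200 nM TAMRA/BHQ-2 forked duplex and 2 mM ATP. Unwinding read as fluorescence (525/598 nm), two reads 2 h apart.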

[3] = Cytometric Cell-Based qHTS for Inhibitors of the mTORC1 Signaling Pathway in MEF (Tsc2-/-, p53-/-) Cells (AID 2660); further: potency means the concentration at half of the fitted maximal effect
Procedure, shortened: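 Percent of cells positive for normalized phospho-S6 staining is reported, with the cutoff set from rapamycin (7.5 nM) versus DMSO wells. Tsc2-/-, p53-/- MEFs received compound for 24 hrs.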

[4] = High Content Imaging Cell-Based qHTS for Inhibitors of the mTORC1 Signaling Pathway in MEF (Tsc2-/-, p53-/-) Cells (AID 2666);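 further: percent of cells scored positive for phospho-rpS6 Ser235/236 immunostaining by imaging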; further: potency means the concentration at half of the fitted maximal effect
Procedure, shortened: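 Cells were plated, dosed with compound after 24 hrs, and incubated another 24 hrs at 37 degree Celsius. Fixed cells were immunostained for phospho-rpS6 Ser235/236 and counterstained, and the normalized signal was scored as % active cells against rapamycin and DMSO controls.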

[5] = High Content Imaging Cell-Based qHTS for Inhibitors of the mTORC1 Signaling Pathway in MEF Cells (AID 2667); further: potency means the concentration at half of the fitted maximal effect
Procedure, shortened: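 Immunofluorescence for rpS6 phosphorylation in MEFs of Tsc2-/-, p53-/- background rescued with WT Tsc2. Compound exposure lasted 24 hrs. Inhibition was scored against rapamycin-treated control wells.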

[6] = Validation screen for inhibitors of Lassa infection (AID 463096; calls by dose curve; further: potency means the concentration at half of the fitted maximal effect)
[7] = Validation screen for small molecules that induce DNA re-replication in MCF 10A normal breast cells (AID 463097); further: nearly all actives have a fitted effect of over 60% in size; further: potency means the concentration at half of the fitted maximal effect
Procedure, shortened: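 DNA re-replication was detected as a rise in nuclei with elevated Hoechst fluorescence after a 48 hr compound exposure of MCF 10A cells at 37 C.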

[8] = molecular target: DNA polymerase III PolC-type (Bacillus subtilis (strain 168)) (UniProt P13267); assay: qHTS Validation Assay for the Inhibitors of DNA Replication in Gram-Positive Bacteria (AID 485295); further: potency means the concentration at half of the fitted maximal effect
Procedure, shortened: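 Primed replication of single-stranded M13Gori by a four-protein B. subtilis holoenzyme is measured at room temperature. Double-stranded product is quantified by PicoGreen fluorescence after an EDTA stop; inhibition is scaled between DMSO and EDTA controls.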

[9] = qHTS Validation Assay to Find Inhibitors of Chronic Active B-Cell Receptor Signaling (AID 485345; active means well fitted curve in the direction sought with a large enough effect in the main read-out, with a control signal flat, not every such curve was filed as active)
Procedure, shortened: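 Read-out: ratio of filter-corrected green (IkappaBalpha fusion) to red (native) luciferase signal in doxycycline-induced TMD8 cells after 4 h at 37C. Titration spanned 46 uM–3 nM; Data were normalised to basal cells and 10 uM MG-132 wells.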

[10] = molecular target: ATP-dependent 6-phosphofructokinase (Trypanosoma brucei brucei) (UniProt O15648); assay: qHTS Validation Assay to Find Inhibitors of T. brucei phosphofructokinase (AID 485368); further: potency means the concentration at half of the fitted maximal effect
Procedure, shortened: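 Activity was normalized between 1x (1.25 nM) PFK wells as no inhibition and enzyme-free wells as full inhibition, from luminescence after ADP-Glo detection of ADP made from 0.5 mM F6P and 0.1 mM ATP over 45 min.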

[11] = Quantitative high throughput screen for delayed death inhibitors of the malarial parasite plastid, 48 hour incubation (AID 488752); further: nearly all actives have a fitted effect of over 65% in size; further: potency means the concentration at half of the fitted maximal effect
Procedure, shortened: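 Erythrocytes infected with firefly luciferase-expressing P. falciparum (2% hematocrit, 0.1% parasitemia) cultured with compound for 48 h at 37 C, 5% CO2, in RPMI 1640/0.5% Albumax. Growth inhibition read as loss of luminescence.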

[12] = molecular target: Ubiquitin carboxyl-terminal hydrolase 2 (Homo sapiens) (UniProt O75604); assay: qHTS Validation Assay for Inhibitors of Ubiquitin-specific Protease USP2a Using CHOP2 as the Reporter (AID 463106); further: potency means the concentration at half of the fitted maximal effect
Procedure, shortened: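 10nM USP2 core + cpd, 30min RT; add 25nM Ub-CHOP2/25nM substrate; 60min RT; FI 485/531nm. Buffer Tris pH 8.0, CaCl2, BME, CHAPS. Norm. to NEM = 100% inhibition; time-zero read flags fluorescent artifacts.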

[13] = molecular target: Beta-2 adrenergic receptor (Homo sapiens) (UniProt P07550); assay: qHTS validation assay of beta-arrestin-biased ligands of beta2-adrenergic receptor (AID 485366)
Procedure, shortened: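 Luminescence from a tTA-responsive luciferase, induced when recombinant beta-arrestin is recruited to recombinant beta2-AR, served as the agonism signal. Cells were exposed to compound for 18 hr at 37 degrees C; titrations spanned up to 46 microM.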

[14] = Quantitative high throughput screen for delayed death inhibitors of the malarial parasite plastid, 96 hour incubation (AID 488745); further: nearly all actives have a fitted effect of over 70% in size; further: potency means the concentration at half of the fitted maximal effect
Procedure, shortened: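 Luciferase-expressing P. falciparum in erythrocytes (2% hematocrit, 0.1% parasitemia) incubated with compound for 96 h at 37 C, 5% CO2, in RPMI 1640 with 0.5% Albumax. Growth inhibition read as decreased luminescence.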

[15] = Cytometry Cell-Based qHTS for Inhibitors of the mTORC1 Signaling Pathway in MEF cells (AID 2668);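 further: Tsc2-/- p53-/- mouse embryonic fibroblasts stably re-expressing wild-type Tsc2; percent cells positive for phospho-rpS6 Ser235/236 relative to propidium iodide stain; series mostly up to about 38 µM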
Procedure, shortened: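 Pathway inhibition in WT Tsc2-rescued Tsc2-/-, p53-/- MEFs is measured as the Alexa-488 phospho-rpS6 to propidium iodide intensity ratio after 24 hrs of compound at 37 degree Celsius. PI-stained cell number gives viability.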

[16] = molecular target: Tumor susceptibility gene 101 protein (Homo sapiens) (UniProt Q99816); assay: qHTS Validation Assay for Iinhibitors of HIV-1 Budding by Blocking the Interaction of PTAP/TSG101 (AID 485342; calls by dose curve)
Procedure, shortened: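 Fluorescence anisotropy measured PTAP-Tsg101 interaction. Final concentrations were 10 uM protein domain and 50 nM labeled peptide, equilibrated 20 min at room temperature.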

[17] = molecular target: RecQ-like DNA helicase BLM (Homo sapiens) (UniProt P54132); assay: qHTS Validation Assay for Inhibitors of Bloom's syndrome helicase (BLM) (AID 2364); further: potency means the concentration at half of the fitted maximal effect
Procedure, shortened: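 Forked 20-bp duplex substrate (200 nM, TAMRA/BHQ-2) plus 2 mM ATP added after 15 min compound preincubation with 50 nM enzyme, pH 8.0, poly(dI-dC) 2.5 ug/ml. Strand separation followed by fluorescence (525/598 nm) over 2 h, normalized to enzyme-free and DMSO controls.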

Measured: Potency

Ubiquitin carboxyl-terminal hydrolase 2 (Homo sapiens), sequence (O75604 whole entry, looked up): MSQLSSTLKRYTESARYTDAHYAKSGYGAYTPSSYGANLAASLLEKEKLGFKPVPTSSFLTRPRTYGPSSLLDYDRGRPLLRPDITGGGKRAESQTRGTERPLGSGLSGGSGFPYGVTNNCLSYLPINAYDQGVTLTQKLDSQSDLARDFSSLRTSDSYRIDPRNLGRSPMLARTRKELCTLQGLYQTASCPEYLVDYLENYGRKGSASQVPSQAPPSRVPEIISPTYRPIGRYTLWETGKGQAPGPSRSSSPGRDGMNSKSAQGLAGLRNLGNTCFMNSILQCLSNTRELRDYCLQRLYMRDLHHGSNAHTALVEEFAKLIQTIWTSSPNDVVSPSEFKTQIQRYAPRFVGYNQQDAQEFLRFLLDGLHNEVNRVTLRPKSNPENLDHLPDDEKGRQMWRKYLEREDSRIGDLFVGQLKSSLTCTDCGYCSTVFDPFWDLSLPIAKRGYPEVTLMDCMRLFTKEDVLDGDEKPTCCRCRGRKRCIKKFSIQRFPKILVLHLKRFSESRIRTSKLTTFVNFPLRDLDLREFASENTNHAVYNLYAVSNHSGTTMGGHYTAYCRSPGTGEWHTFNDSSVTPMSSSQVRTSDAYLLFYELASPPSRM
ATP-dependent 6-phosphofructokinase (Trypanosoma brucei brucei), sequence (O15648 whole entry, looked up): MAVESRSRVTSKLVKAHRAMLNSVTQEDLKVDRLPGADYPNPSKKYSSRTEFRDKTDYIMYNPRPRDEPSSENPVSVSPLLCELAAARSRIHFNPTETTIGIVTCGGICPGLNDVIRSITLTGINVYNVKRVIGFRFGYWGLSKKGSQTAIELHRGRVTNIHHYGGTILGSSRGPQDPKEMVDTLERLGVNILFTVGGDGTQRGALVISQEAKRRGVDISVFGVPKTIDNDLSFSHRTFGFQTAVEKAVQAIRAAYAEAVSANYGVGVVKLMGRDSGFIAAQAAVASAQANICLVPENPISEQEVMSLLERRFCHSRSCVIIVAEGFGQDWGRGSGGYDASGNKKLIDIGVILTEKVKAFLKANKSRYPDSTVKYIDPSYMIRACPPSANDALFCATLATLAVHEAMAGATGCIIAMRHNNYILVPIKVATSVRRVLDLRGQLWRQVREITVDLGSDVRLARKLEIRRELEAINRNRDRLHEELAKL
Ferritin light chain (Equus caballus), sequence (P02791 2-175 limits assumed): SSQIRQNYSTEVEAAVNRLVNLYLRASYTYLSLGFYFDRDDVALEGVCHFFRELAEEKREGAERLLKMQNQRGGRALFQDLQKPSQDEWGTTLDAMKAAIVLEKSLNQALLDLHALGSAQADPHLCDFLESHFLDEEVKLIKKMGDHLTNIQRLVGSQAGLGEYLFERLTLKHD
DNA polymerase III PolC-type (Bacillus subtilis (strain 168)), sequence (P13267 whole entry, looked up): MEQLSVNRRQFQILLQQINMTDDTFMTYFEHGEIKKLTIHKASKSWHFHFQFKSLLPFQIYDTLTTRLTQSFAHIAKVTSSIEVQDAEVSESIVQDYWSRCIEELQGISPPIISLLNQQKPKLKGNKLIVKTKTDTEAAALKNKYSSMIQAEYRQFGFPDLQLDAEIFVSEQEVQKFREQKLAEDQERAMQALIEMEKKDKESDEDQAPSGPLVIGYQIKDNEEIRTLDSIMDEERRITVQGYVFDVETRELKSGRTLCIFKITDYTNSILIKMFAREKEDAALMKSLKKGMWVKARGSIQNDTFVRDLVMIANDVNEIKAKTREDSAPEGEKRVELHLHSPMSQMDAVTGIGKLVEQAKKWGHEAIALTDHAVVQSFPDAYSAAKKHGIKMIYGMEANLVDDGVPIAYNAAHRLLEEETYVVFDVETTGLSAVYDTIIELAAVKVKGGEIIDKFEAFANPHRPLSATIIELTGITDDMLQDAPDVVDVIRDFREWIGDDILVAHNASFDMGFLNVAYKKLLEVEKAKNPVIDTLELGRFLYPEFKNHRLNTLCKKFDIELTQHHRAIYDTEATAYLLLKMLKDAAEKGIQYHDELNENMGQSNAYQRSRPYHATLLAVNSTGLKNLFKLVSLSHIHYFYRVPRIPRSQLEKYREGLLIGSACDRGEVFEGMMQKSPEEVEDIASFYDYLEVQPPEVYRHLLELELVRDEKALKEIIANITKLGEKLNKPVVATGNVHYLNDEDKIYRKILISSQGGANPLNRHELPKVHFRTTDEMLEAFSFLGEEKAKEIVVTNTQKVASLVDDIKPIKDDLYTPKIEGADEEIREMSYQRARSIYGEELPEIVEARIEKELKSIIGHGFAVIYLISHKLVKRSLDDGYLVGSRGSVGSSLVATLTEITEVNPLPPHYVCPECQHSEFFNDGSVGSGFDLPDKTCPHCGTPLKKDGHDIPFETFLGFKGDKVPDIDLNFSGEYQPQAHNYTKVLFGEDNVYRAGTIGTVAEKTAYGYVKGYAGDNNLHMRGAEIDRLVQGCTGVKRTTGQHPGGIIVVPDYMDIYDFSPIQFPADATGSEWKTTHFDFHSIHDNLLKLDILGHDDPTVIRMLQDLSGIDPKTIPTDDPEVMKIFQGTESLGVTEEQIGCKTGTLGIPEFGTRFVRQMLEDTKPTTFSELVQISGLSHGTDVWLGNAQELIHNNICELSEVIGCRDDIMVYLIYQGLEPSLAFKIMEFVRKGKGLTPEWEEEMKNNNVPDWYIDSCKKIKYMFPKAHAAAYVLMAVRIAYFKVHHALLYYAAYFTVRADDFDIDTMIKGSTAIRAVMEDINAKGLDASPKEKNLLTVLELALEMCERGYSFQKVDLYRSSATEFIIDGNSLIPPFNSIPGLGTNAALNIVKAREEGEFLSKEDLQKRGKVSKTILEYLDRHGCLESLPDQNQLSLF
Beta-2 adrenergic receptor (Homo sapiens), sequence (P07550 whole entry, looked up): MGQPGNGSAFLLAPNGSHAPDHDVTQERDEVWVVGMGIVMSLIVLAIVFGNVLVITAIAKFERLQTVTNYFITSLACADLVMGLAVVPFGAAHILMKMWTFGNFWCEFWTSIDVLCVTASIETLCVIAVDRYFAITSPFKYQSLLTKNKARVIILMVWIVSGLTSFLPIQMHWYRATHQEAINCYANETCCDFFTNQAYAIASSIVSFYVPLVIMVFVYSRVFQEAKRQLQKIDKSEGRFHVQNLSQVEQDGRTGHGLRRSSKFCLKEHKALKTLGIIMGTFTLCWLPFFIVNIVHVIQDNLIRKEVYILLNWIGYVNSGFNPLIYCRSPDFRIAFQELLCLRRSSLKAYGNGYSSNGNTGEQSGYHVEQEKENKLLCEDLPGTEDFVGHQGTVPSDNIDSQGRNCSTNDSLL
Tumor susceptibility gene 101 protein (Homo sapiens), sequence (Q99816 whole entry, looked up, the tested form may be a part): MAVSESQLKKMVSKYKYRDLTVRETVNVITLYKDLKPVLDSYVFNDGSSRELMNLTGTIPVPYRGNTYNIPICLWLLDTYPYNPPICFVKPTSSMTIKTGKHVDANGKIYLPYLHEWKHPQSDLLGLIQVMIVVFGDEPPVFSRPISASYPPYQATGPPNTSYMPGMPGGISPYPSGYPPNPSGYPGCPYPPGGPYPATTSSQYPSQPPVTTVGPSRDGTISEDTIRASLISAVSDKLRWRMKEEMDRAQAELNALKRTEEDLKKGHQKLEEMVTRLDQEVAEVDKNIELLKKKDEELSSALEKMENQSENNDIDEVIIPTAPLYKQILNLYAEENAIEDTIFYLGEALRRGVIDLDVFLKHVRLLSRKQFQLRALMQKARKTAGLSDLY
ATP-dependent DNA helicase Q1 (Homo sapiens), sequence (P46063 whole entry, looked up): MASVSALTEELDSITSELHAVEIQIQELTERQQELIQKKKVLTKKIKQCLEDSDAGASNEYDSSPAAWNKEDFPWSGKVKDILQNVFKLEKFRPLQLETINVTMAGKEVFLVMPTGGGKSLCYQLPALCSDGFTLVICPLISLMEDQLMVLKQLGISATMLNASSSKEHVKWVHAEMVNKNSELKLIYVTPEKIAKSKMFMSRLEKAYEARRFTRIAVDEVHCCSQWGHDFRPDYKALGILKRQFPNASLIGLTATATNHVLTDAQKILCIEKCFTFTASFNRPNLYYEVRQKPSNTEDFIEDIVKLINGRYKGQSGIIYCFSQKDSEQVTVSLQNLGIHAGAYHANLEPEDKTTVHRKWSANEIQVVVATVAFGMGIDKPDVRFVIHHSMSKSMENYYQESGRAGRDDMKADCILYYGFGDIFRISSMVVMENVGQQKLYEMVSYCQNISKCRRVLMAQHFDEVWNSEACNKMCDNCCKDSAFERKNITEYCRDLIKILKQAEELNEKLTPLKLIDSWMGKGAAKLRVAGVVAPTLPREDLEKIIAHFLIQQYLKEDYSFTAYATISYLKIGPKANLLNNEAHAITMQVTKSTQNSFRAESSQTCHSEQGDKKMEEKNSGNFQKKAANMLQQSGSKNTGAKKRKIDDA

Nc1ccc(CCN2CCN(c3cccc(C(F)(F)F)c3)CC2)cc1
not listed: [12] | [13] | [14] | [15] | [16] | [17]
inactive: all other assays above

c1ccc2c(N3CCNCC3)cccc2c1
not listed: [9] | [15] | [16] | [17]
inactive: all other assays above

COc1ccc(CNC(=O)/C=C/c2ccc3[nH]cc(CCN(C)C)c3c2)cc1
active: [14] 11.7 µM
not listed: [5] | [11] | [12] | [17]
inactive: all other assays above

COc1ccc(OC)c(C(O)C(C)N)c1 (stereo not drawn)
not listed: [5] | [10] | [12] | [16] | [17]
inactive: all other assays above

CNc1ccc2oc(C[C@H]3O[C@@]4(CC[C@H]3C)O[C@H]([C@H](C)C(=O)c3ccc[nH]3)[C@H](C)C[C@H]4C)nc2c1C(=O)O
active: [3] 14.7 µM | [4] 2.61 µM | [6] 7.08 µM | [7] 1.58 µM | [14] 0.104 µM | [11] 2.33 µM
inactive: [1] | [2] | [12] | [8] | [16] | [13]

Cc1o[nH]c(=O)c1CC(N)C(=O)O (stereo not drawn)
not listed: [5] | [16] | [17]
inactive: all other assays above

CN(N=O)c1ccc(O)c(O)c1
active: [2] 1.12 µM | [17] 6.31 µM | [12] 4.14 µM | [8] 23.8 µM
not listed: [1] | [10]
inactive: all other assays above

C=CCN1CC[C@]23c4c5ccc(O)c4O[C@H]2/C(=N/NC(=O)c2ccccc2)CC[C@@]3(O)[C@H]1C5
not listed: [5] | [10] | [11] | [14] | [17]
inactive: all other assays above

CCCN(CCC)[C@@H]1CCc2cccc(O)c2C1
not listed: [5] | [11] | [14] | [17]
inactive: all other assays above

Cc1[nH]c2ccc(O)cc2c1CCN
not listed: [5] | [12] | [14] | [17]
inactive: all other assays above

Oc1ccc2c3c1O[C@H]1c4[nH]c5ccccc5c4C[C@@]4(O)C(C2)N(CC2CC2)CCC314 (stereo partly drawn)
inactive: [1] | [2] | [4] | [7] | [12] | [8] | [16] | [13] | [10]
active: [6] 11.2 µM

CCN(CC)c1ncnc2c1ncn2[C@@H]1O[C@H](COP(=O)(O)OP(=O)(O)C(Br)(Br)P(=O)(O)O)[C@@H](O)[C@H]1O
inactive: [1] | [2] | [6] | [7] | [14] | [11]

CC(N)Cc1c[nH]c2ccc(OCc3cccs3)cc12 (stereo not drawn)
active: [5] 13.1 µM
not listed: [14] | [15] | [17]
inactive: all other assays above

CN1CC[C@@]2(C)c3cc(O)ccc3N(C)C12 (stereo partly drawn)
active: [11] 14.7 µM
not listed: [6] | [7] | [10] | [14] | [15] | [17]
inactive: all other assays above

CCCn1c(C)c(C(=O)c2ccc3ccccc3c2)c2ccccc21
not listed: [5] | [7] | [9] | [10] | [15] | [17]
inactive: all other assays above

CC(C)CC(NP(=O)(O)O[C@@H]1O[C@@H](C)[C@H](O)[C@@H](O)[C@H]1O)C(=O)NC(Cc1c[nH]c2ccccc12)C(=O)O (stereo partly drawn)
inactive: [1] | [2] | [6] | [7] | [14] | [11]

CN(N=O)c1cc(O)ccc1O
inactive: [1] | [5] | [6] | [7] | [12] | [9] | [13] | [11]
active: [2] 7.94 µM | [8] 23.8 µM | [10] 7.57 µM

O=P(O)(O)C(Cl)(Cl)P(=O)(O)O
inactive: [1] | [2] | [6] | [7] | [14] | [11]

COc1cc(CC(C)N)c(OC)cc1I (stereo not drawn)
not listed: [5] | [17]
inactive: all other assays above

CCCN(CCC)CCc1ccc(O)c(O)c1
not listed: [5] | [10] | [17]
inactive: all other assays above

CC1OC1P(=O)(O)O (stereo not drawn)
inactive: [1] | [2] | [7] | [14] | [11]

CCCN1CCCC2Cc3[nH]ncc3CC21 (stereo not drawn)
inactive: [1] | [2] | [6] | [7] | [14] | [11]

NC(CCCCCP(=O)(O)O)C(=O)O (stereo not drawn)
not listed: [5] | [12] | [13] | [17]
inactive: all other assays above

O=c1c2ccccc2[se]n1-c1ccccc1
inactive: [1] | [2] | [4] | [5] | [12] | [16]
active: [8] 4.74 µM | [10] 1.51 µM

CCCN(CCC)[C@H]1CCc2c(F)ccc(O)c2C1
active: [14] 2.94 µM | [11] 2.94 µM
not listed: [5] | [13] | [17]
inactive: all other assays above

— PubChem BioAssay (NCATS)
